Out of some 69,000 compounds screened, about 8,600 (12%) showed an effect of 50% or more. The sample holds strong results, similar compounds and a random draw of the others, so the mix is not that of the screen.
Each compound was assayed on Plasmodium berghei (assay: Screen against P. berghei liver stage (PbLuc), transformed with Luciferase, at 10uM). Conditions: tested at 10 uM.
Type: functional, HepG2
With `CN(C)CC(=O)N1CC(c2nn(C)c3nccnc23)C1` the INHIBITION was -0.902%.
`O=C(c1cc2c(F)cccc2[nH]1)N1CCCCC1Cn1cccn1` (stereo not given) was tested, and the INHIBITION was -4.94%.
`CN1CCC(Cc2cnc(CNC(=O)Cc3cccc(F)c3)cn2)CC1` was tested, and the INHIBITION was 26.75%.
`CCOCCC(=O)N1CCCC(CO)(CC2CC2)C1` (stereo not given) was tested, and the INHIBITION was 33%.
For `COc1cccc(CN(C)C(C)C(=O)Nc2nc(C)c(C)s2)c1` (stereo not given), the INHIBITION was 39.3%.
In the case of `O=C(c1cccnc1)N1CCc2ncnc(N3CCOCC3)c2CC1`, the INHIBITION is reported as 41.6%.
`CCCN1CCC(CC(=O)N(C)CC(=O)c2ccc(O)cc2)CC1` gave an INHIBITION of 56.1%.
`CC(C)COc1cncc(N2CCCC(CC(N)=O)C2)n1` (stereo not given) gave an INHIBITION of 4.82%.
Compound `Cc1cc(C(=O)N2CCCC(c3cc(=O)nc4n3CCC4)C2)on1` (stereo not given) has an INHIBITION of 20.6%.
With `O=C1[C@H]2CN(C(=O)[C@H]3CCCO3)C[C@H]2CN1CCN1CCCC1` the INHIBITION was 1.34%.
`O=C(c1ccnc(-n2ccnc2)c1)N1CCCC(n2cccn2)C1` (stereo not given) showed an INHIBITION of 36.1%.
`CS(=O)(=O)N1CC[C@@H]2[C@@H](CCC(=O)N2CCC2=CCCCC2)C1` gave an INHIBITION of 19.4%.
In the case of `Cc1nc(CN(C)S(=O)(=O)c2ccccc2Br)no1`, the INHIBITION is reported as 58.1%.
With `CN(C)C(=O)COC[C@]12COC[C@H]1CN(C1CCCC1)C2` the INHIBITION was 56.6%.
In the case of `Cn1ccc(C(=O)N2CCC[C@]3(C[C@@H](OCc4ccccn4)CO3)C2)n1`, the INHIBITION is reported as 40.9%.
Work on `Cc1ccc(NC(=O)[C@H]2C[C@H](C(=O)O)CN(CC(C)C)C2)cn1` yielded an INHIBITION of 11.2%.
`CCCN(CC(F)F)C(=O)CCc1c(C)nc2cc(O)nn2c1C` gave an INHIBITION of 4.1%.
`Cc1ncc(C(=O)N2CC[C@@]3(O)CCN(C(=O)N(C)C)C[C@H]3C2)cn1` showed an INHIBITION of 37.8%.
For `Cc1ccc(-c2ncc(C(=O)NS(C)(=O)=O)s2)c(C)c1`, the INHIBITION was -2.53%.
`O=S(=O)(N1CCCCCC1)N1CCCN(CC2CCCO2)CC1` (stereo not given) was tested, and the INHIBITION was 9.57%.
Work on `CC1CCCN(Cc2ccc(C(N)=O)cc2)C1` (stereo not given) yielded an INHIBITION of 50.5%.
`CC[C@@H]1N(CC2CC2)CCC[C@]12CCC(=O)N2CCOC` was tested, and the INHIBITION was 4.2%.
`CNc1cc(N2CCCC2CNCc2ccccn2)ncn1` (stereo not given) gave an INHIBITION of -21.3%.
`CN(C)c1ccc(C(=O)N2CCCC2c2cnn(C)c2)cn1` (stereo not given) gave an INHIBITION of -13.3%.
`C1CC(N2C[C@@H]3COC[C@]3(COCC3CCOCC3)C2)C1` gave an INHIBITION of 55.7%.
For `Cc1ncsc1C(=O)NCCNc1ncccn1`, the INHIBITION was 34.7%.
`Cn1cc(CN2CCO[C@@H]3CN(C4CCCC4)C[C@@H]3C2)cn1` gave an INHIBITION of 41.2%.
`CNc1nc2c(s1)C(=O)CN(C(=O)NCc1ccccc1)C2` was tested, and the INHIBITION was 42.9%.
For `CC(C)n1cnc2c(-c3cccnc3)nc(C3CCNCC3)cc21`, the INHIBITION was 55.7%.
For `CN(C)Cc1cc(-c2nccn2CCc2cccnc2)ccc1O`, the INHIBITION was 31.3%.
For `O=C(NCC1(COc2cnccn2)C[C@@H](O)[C@@H](O)C1)C1CCOCC1` (stereo not given in full), the INHIBITION was -0.813%.
Compound `CSCCNc1ccc(C(=O)N(C)Cc2ccc3ccccc3n2)cn1` has an INHIBITION of 56.1%.
Work on `COc1ccc(CN2CC[C@H]3O[C@@H](C(=O)NCC4CC4)CC[C@H]32)cc1` yielded an INHIBITION of 53%.
For `Cc1n[nH]c(C)c1CN1CCC(c2cc(C(C)C)n[nH]2)CC1`, the INHIBITION was 13.9%.
`COCCNC(=O)Cn1cc(NC(=O)c2cc(Cl)c(Cl)n2C)cn1` showed an INHIBITION of 12.9%.
`CN1CCN([C@@H]2CCN(C3CCOCC3)[C@H]2Cc2cnn(C)c2)CC1` was tested, and the INHIBITION was -8.85%.
`CCc1cc(NCC(N)=O)nc(N2CCCCC2)n1` was tested, and the INHIBITION was 32%.
Work on `O=C(c1ccsc1)N1CCC(Nc2cccnn2)CC1` yielded an INHIBITION of -85%.
`Cc1nnc(N2CCO[C@H]3[C@@H](OCc4ccccn4)CC[C@@H]32)s1` gave an INHIBITION of 11.4%.
`CCCN(CC(=O)N(C)C)C(=O)c1ccc(-c2nc(C)cs2)cc1` was tested, and the INHIBITION was 18.9%.
`Cc1ccncc1C(=O)N1CCCC(C(=O)CCc2ccccc2)C1` (stereo not given) showed an INHIBITION of -34.8%.
`CCn1nc(C)c2c1cnn2CCNS(=O)(=O)c1ccccc1` was tested, and the INHIBITION was -22.2%.
Compound `COCCC1CCN(CC(C)n2cnc3ccccc32)CC1` (stereo not given) has an INHIBITION of -3.47%.
`Cc1noc(NCc2cn(C)nc2-c2ccncc2)n1` was tested, and the INHIBITION was 19.4%.
With `Cn1ccc(C(=O)NCCOc2ccc3c(c2)CCC3)cc1=O` the INHIBITION was -15.5%.
In the case of `CC1N(CC2CC2)C(=O)COC12CCN(C(=O)c1cccs1)CC2` (stereo not given), the INHIBITION is reported as 74.8%.
In the case of `Cc1cnc(N2CCCC3(CCCN3CC(=O)N(C)C)C2)nc1` (stereo not given), the INHIBITION is reported as 79.2%.
`CCS(=O)(=O)N1C[C@H]2CN(CC3CC3)C(=O)[C@H]2C1` showed an INHIBITION of -12.2%.
`Cn1cc(CN2CCC(c3cc(CCO)[nH]n3)C2)cn1` (stereo not given) showed an INHIBITION of 39.8%.
In the case of `CCc1nc2ccccc2c(=O)n1CC1(O)CCN(S(C)(=O)=O)CC1`, the INHIBITION is reported as 52.9%.
Compound `CCOC(=O)CCN(Cc1cccnc1)C(=O)c1cc(Cl)c[nH]1` has an INHIBITION of 57.5%.
In the case of `CCc1ncc(C(=O)N(CCOC)Cc2nccs2)cn1`, the INHIBITION is reported as 50.5%.
In the case of `Cc1ncc2c(n1)CN(CCOCC(F)(F)F)CC2`, the INHIBITION is reported as 26.6%.
Compound `COc1ccccc1N1CCC(N2CCOCC(CO)C2)CC1` (stereo not given) has an INHIBITION of 39%.
`Cn1nccc1-c1cccc(CC2CCN(S(C)(=O)=O)C2)n1` (stereo not given) was tested, and the INHIBITION was 12.905%.
Work on `COc1ccc(S(=O)(=O)N2CCC(Cn3ccnc3)CC2)cc1` yielded an INHIBITION of 8.46%.
In the case of `Nc1nc(N)c2c(n1)OC1(CCCN(Cc3nccs3)CC1)C2` (stereo not given), the INHIBITION is reported as 10.25%.
`O=C1N(Cc2ccc(Cl)cc2)CCC12CCCNC2` (stereo not given) was tested, and the INHIBITION was 3.81%.
`Cc1nc2cc(C(=O)N3C[C@@H](C(=O)O)[C@H](C4CC4)C3)ccc2[nH]1` gave an INHIBITION of 29.8%.
For `CCNc1nc2c(s1)C(=O)CN(C(=O)NCc1ccccc1)C2`, the INHIBITION was 66.4%.
For `CCSc1ncc(CN2CC[C@@](O)(COC)C(C)(C)C2)cn1`, the INHIBITION was 43.5%.
Compound `COc1cccc(CNCc2ccc(F)cc2Cl)c1O` has an INHIBITION of -38%.
Compound `CC(C)(C)N1CCN(C(=O)Nc2cc(C(F)(F)F)c[nH]c2=O)CC1` has an INHIBITION of 33.3%.
Compound `Cc1nc(CN2C[C@@H]3CCCO[C@@H]3[C@H](NC(=O)CC3CC3)C2)cs1` has an INHIBITION of 47.9%.
In the case of `Cn1cc(C(=O)N2CC[C@@H]3[C@@H]2CCN3Cc2ccccc2)cn1`, the INHIBITION is reported as 5.44%.
`CC(C)Oc1ncccc1CNC(=O)N1CCCC1c1ccsc1` (stereo not given) showed an INHIBITION of 31.2%.
Work on `CC(C)N1CCCC2(CCN(C(=O)COCC(F)(F)C(F)F)C2)C1=O` (stereo not given) yielded an INHIBITION of 50.2%.
`Cc1nc(C)n(C2CCCN(C(=O)c3cccc4[nH]ncc34)C2)n1` (stereo not given) gave an INHIBITION of -50.8%.
Compound `COC(=O)CNC(=O)CSCc1nc(O)c2c(C)c(C)sc2n1` has an INHIBITION of 22.1%.
For `CNC(=O)NCc1nn(-c2ccccc2)c2c1CCC2`, the INHIBITION was 10.675%.
Compound `Cc1ccc(C(=O)NC2CCN(Cc3noc(C(C)(C)C)n3)CC2)s1` has an INHIBITION of -42.8%.
Work on `CC(C)c1ccc(N2CCc3onc(-c4ccc(F)c(F)c4)c3C2)nn1` yielded an INHIBITION of 40.3%.
`CC(=O)c1ccc(-n2c(C)cn(CCC(=O)NC(N)=O)c2=O)cc1` showed an INHIBITION of 12.7%.
With `Fc1ccc(CN[C@@H]2COC[C@H]2c2ccc(F)cc2)cc1` the INHIBITION was -27.1%.
For `CCOc1ccc(NC(C)=O)cc1S(=O)(=O)Nc1nnc(C)s1`, the INHIBITION was 21.8%.
